Assay [1] concerns the target chimpanzee Androgen Receptor (AR), AR (gene 747460) (UniProt O97775). In words: NVS_NR_cAR: NovaScreen (NVS) Nuclear Receptor Binding Assay for chimpanzee Androgen Receptor (AR) (AID 2283346).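 Also: a loss of bound radioligand signal versus DMSO counts as binding.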 Summed up: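 Radioligand binding to chimpanzee AR expressed in Sf9/Sf21 cells, cell-free, measured 72 h after dosing by lysate-based scintillation counting. Loss of signal vs DMSO; initial duplicate screen at 25 uM, actives retested in concentration series.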

The target in assay [2] is Estrogen receptor (Homo sapiens) (UniProt P03372). In words: OT_ER_ERaERa_1440: Odyssey Thera (OT) 24-hour HEK293T Protein-Complementation Assay for Estrogen Receptor-alpha/-alpha Homodimer (AID 2283349).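 Also: hits raise fluorescence above DMSO for agonists and antagonists alike.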 Summed up:
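HEK293T cells stably expressing the human ER alpha ligand-binding domain (aa 310-547) as a homodimer PCA were dosed for 24 hours. Fluorescence intensity was read by laser scanning cytometry, and gain of signal was fitted relative to DMSO vehicle.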

For assay [3] the target is unchanged. In words: OT_ER_ERaERa_0480: Odyssey Thera (OT) 8-hour HEK293T Protein-Complementation Assay for Estrogen Receptor-alpha/-alpha Homodimer (AID 2283351).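 Also: rise in fluorescence from reassembled reporter fragments on ERα LBD homodimer in nucleus or whole cell.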 In a few lines:
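Binding reporter in which dimerisation of ERα LBD (aa 310-547) fusions reconstitutes a fluorescent reporter in HEK293T cells. Compounds incubated 8 h; mean fluorescence intensity increase versus DMSO scored.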

In assay [4] the target is T1, Estrogen receptor (Homo sapiens) + Estrogen receptor beta (Homo sapiens) (UniProt P03372+Q92731). In words: OT_ER_ERaERb_1440: Odyssey Thera (OT) 24-hour HEK293T Protein-Complementation Assay for Estrogen Receptor-alpha/-beta Homodimer (AID 2283356).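 Also: heteromer of ER alpha and ER beta binding domains; hits raise reporter fluorescence and both agonists and antagonists give an increase.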 Summed up:
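24 h exposure; HEK293T PCA cells with ERα/ERβ LBD fragments; signal rise in nuclear or whole-cell fluorescence over vehicle.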

Assay [5] addresses Estrogen receptor beta (Homo sapiens) (UniProt Q92731). In words: OT_ER_ERbERb_0480: Odyssey Thera (OT) 8-hour HEK293T Protein-Complementation Assay for Estrogen Receptor-beta/-beta Homodimer (AID 2283357).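 Also: active means signal gain over DMSO baseline.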 Summed up:
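Fluorescence intensity, nuclear for agonists and nuclear plus cytoplasmic for antagonists, was quantified by laser scanning cytometry versus vehicle after 8 h treatment. The cells were HEK293T stably carrying ER beta LBD fragment-complementation partners.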

In assay [6] the target is human Peroxisome Proliferator-activated Receptor alpha (PPARa), PPARA (gene 5465) (UniProt Q07869). In words: NVS_NR_hPPARa: NovaScreen (NVS) Nuclear Receptor Binding Assay for human Peroxisome Proliferator-activated Receptor alpha (PPARa) (AID 2283359).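 Also: activity means loss of TR-FRET signal versus DMSO baseline.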 Summed up: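 Cell-free TR-FRET binding assay with extracted PPARα protein, read 1 h after dosing. Primary screen in duplicate at 25 uM, with actives retested in concentration series. Loss of signal versus DMSO.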
Chain of human Peroxisome Proliferator-activated Receptor alpha (PPARa), PPARA (gene 5465) (Q07869 whole entry, looked up): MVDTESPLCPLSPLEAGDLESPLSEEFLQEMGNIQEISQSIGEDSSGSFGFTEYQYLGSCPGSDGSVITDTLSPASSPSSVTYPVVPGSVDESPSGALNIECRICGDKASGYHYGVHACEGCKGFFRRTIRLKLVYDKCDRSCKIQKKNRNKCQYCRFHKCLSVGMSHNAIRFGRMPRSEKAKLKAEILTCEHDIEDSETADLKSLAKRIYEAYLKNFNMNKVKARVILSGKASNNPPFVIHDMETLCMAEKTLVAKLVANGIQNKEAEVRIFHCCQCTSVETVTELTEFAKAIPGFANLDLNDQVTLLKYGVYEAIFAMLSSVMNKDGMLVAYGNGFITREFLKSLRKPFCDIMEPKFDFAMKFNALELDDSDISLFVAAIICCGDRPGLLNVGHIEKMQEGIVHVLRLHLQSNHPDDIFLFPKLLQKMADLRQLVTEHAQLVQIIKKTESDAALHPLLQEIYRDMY

The next assay addresses PGR (gene 5241) (UniProt P06401). Kind of assay: NVS_NR_hPR: NovaScreen (NVS) Nuclear Receptor Binding Assay for human Progestron Receptor (PR) (AID 2283360).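 Also: active means loss of bound radioligand signal versus DMSO baseline.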 Summed up: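 T47D-derived receptor preparation, cell-free, with tritiated or iodinated radioligand displacement measured by scintillation 18 h post-dosing. Single 25 uM duplicate screen, then concentration series; signal loss relative to DMSO.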

Assay [7] deals with T1, Estrogen receptor (Homo sapiens) + Estrogen receptor beta (Homo sapiens). In words: OT_ER_ERaERb_0480: Odyssey Thera (OT) 8-hour HEK293T Protein-Complementation Assay for Estrogen Receptor-alpha/-beta Heterodimer (AID 2283352). Summed up: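 Human HEK293T cells were treated for 8 hours and receptor heterodimerisation was detected through reconstitution of a fluorescent reporter split between ER-alpha and ER-beta ligand-binding domains. Activity was analysed as gain of signal against DMSO.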

Assay [8] has as its target bovine Estrogen Receptor (ER), ESR1 (gene 407238) (UniProt P49884). In words: NVS_NR_bER: NovaScreen (NVS) Nuclear Receptor Binding Assay for bovine Estrogen Receptor (ER) (AID 2283345).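 Also: actives lower the bound radioligand count which means they displace the ER ligand.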 In a few lines:
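Displacement of a radioligand from estrogen receptor in bovine uterine membrane preparations; scintillation signal taken at 18 hours, DMSO as baseline. Single-concentration duplicates (25 uM) preceded concentration-response follow-up of actives.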

The target in assay [9] is human Thyroid Receptor Alpha (TRa), THRA (gene 7067) (UniProt P10827). Kind of assay: NVS_NR_hTRa_Antagonist: NovaScreen (NVS) Nuclear Receptor Binding Assay for human Thyroid Receptor Alpha Antagonism (TRa) (AID 2283362).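 Also: activity is loss of signal relative to DMSO baseline.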 Summed up:
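In this biochemical format, receptor protein is dosed with chemical and read after 1 hour via AlphaLISA. Decreases from the DMSO baseline indicate antagonist activity; screening used 25 uM in duplicate before concentration-response confirmation.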

Assay [10] addresses Androgen Receptor/SRC-1 Co-activator, AR (gene 367) (UniProt P10275). Kind of assay: OT_AR_ARSRC1_0960: Odyssey Thera (OT) 16-hour HEK293T Protein-Complementation Assay for Androgen Receptor/SRC-1 Co-activator (AID 2283353).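 Also: actives raise the signal above DMSO so potency reflects increased AR and SRC-1 complex.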 In a few lines: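 Interaction of AR with SRC-1 was followed by YFP fragment complementation in HEK293T cells after 16 h of dosing. Gain of nuclear-over-cytoplasmic 488 nm fluorescence against DMSO controls defined activity.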

The target is the same in assay [11]. In words: OT_AR_ARSRC1_0480: Odyssey Thera (OT) 8-hour HEK293T Protein-Complementation Assay for Androgen Receptor/SRC-1 Co-activator (AID 2283354).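 Also: hits raise the complementation signal above DMSO so AC50 marks enhancers.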 Summed up:
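HEK293T cells stably expressing AR and SRC-1 fused to Venus YFP fragments, imaged 8 h after dosing. Complementation fluorescence scored as nuclear/cytoplasmic ratio at 488 nm in at least 400 cells per image; gain fitted versus DMSO.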

Assay [12] has as its target Glucocorticoid receptor (Homo sapiens) (UniProt P04150). Kind of assay: NVS_NR_hGR: NovaScreen (NVS) Nuclear Receptor Binding Assay for human Glucocorticoid Receptor (GR) (AID 2283363).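 Also: activity is loss of specific radioligand binding signal relative to DMSO.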 In a few lines: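 Cell-free radioligand displacement assay on extracted human GR, read 16 h after dosing by filter-based scintillation counting. Screened in duplicate at 25 uM, then concentration series for actives; loss of signal versus DMSO baseline.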

Assay [13] has as its target Bile acid receptor (Homo sapiens) (UniProt Q96RI1). Kind of assay: NVS_NR_hFXR_Agonist: NovaScreen (NVS) Nuclear Receptor Binding Assay for human Farnesoid X Receptor Agonism (FXR) (AID 2283347). In a few lines:
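Cell-free TR-FRET binding assay with extracted human FXR protein, agonist format, read 1 h after dosing. Primary screen at 25 uM single concentration in duplicate, actives retested in concentration series; gain of signal versus DMSO.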

Assay [14] has as its target rat Mineralocorticoid Receptor (MR), Nr3c2 (gene 25672) (UniProt P22199). In words: NVS_NR_rMR: NovaScreen (NVS) Nuclear Receptor Binding Assay for rat Mineralocorticoid Receptor (MR) (AID 2283355). Summed up:
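Cell-free radioligand binding to mineralocorticoid receptor from adrenalectomized rat brain supernatant, scintillation counting after 24 h. Primary screen in duplicate at 25 uM; actives retested in concentration series. Loss of specific binding versus DMSO.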

The target in assay [15] is Retinoic acid receptor alpha (Homo sapiens) (UniProt P10276). In words: NVS_NR_hRARa_Agonist: NovaScreen (NVS) Nuclear Receptor Binding Assay for human Retinoic Acid Alpha Receptor Agonism (RAR) (AID 2283361). In a few lines:
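Cell-free TR-FRET binding readout with extracted receptor protein, read 2 hours after dosing; gain-of-signal fitted relative to DMSO. Screened in duplicate at 25 uM, actives then run in concentration-response.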

Several values for one entry are separate records, joined by “and”; a condition that tells them apart may be missing. Identical values can stand only once. Inconclusive results are not listed. Some structures have more than one record in an assay (separate samples or runs), and their calls can disagree. Activity calls are given as the source filed them. The calls were made as follows: active = hit-call score of the fitted dose curve at least 0.9, where 1 is the maximum; inconclusive = response in the unintended direction; inactive = score below 0.9.

This is an account of results in PubChem BioAssay (EPA / NIEHS).

Chain of Estrogen receptor (Homo sapiens) (P03372 whole entry, looked up, the tested form may be a part): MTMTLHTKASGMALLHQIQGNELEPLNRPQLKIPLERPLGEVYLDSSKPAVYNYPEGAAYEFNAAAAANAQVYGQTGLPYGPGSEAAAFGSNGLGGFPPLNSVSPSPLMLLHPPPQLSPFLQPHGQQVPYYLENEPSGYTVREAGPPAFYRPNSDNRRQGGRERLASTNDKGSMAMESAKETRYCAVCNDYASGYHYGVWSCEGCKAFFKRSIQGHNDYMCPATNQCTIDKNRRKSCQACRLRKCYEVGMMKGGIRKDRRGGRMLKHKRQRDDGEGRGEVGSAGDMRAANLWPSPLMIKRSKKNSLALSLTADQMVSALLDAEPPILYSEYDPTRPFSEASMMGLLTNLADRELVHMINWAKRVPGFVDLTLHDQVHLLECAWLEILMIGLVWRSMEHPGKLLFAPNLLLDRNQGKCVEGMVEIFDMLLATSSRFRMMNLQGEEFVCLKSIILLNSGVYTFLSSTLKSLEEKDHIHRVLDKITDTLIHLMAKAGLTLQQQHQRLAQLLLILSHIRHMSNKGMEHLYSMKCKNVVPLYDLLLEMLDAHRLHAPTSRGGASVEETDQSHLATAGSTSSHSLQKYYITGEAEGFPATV
T1 sequence (P03372 whole entry, looked up, the tested form may be a part): as above
T1 sequence (Q92731 whole entry, looked up, the tested form may be a part): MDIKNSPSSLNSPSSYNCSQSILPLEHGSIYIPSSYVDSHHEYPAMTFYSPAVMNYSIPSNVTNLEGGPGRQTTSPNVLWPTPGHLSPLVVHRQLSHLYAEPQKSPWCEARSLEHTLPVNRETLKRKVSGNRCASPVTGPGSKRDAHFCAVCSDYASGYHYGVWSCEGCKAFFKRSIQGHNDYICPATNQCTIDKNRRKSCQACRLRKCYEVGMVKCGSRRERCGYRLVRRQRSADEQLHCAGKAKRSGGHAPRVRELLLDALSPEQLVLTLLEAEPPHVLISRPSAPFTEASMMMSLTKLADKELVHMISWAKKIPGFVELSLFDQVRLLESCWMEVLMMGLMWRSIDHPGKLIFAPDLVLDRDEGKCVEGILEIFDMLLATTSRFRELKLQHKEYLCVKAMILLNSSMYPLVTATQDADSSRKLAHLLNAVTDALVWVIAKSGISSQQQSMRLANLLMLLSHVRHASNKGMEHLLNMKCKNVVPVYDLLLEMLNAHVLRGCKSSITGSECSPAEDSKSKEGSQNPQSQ
Chain of human Thyroid Receptor Alpha (TRa), THRA (gene 7067) (P10827 whole entry, looked up): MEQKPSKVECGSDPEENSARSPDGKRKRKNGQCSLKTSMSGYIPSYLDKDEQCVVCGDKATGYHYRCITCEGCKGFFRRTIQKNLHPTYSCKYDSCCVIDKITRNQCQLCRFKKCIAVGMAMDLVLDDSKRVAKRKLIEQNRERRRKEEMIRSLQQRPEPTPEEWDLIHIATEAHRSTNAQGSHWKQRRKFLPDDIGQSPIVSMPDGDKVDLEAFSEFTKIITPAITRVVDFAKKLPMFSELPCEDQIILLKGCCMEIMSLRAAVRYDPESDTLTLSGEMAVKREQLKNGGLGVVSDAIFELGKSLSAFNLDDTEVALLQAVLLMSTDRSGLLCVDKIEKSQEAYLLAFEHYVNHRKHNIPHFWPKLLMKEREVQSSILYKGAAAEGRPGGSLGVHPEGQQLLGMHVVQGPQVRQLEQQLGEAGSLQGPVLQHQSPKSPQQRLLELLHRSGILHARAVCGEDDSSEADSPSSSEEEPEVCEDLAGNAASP
Chain of chimpanzee Androgen Receptor (AR), AR (gene 747460) (O97775 whole entry, looked up): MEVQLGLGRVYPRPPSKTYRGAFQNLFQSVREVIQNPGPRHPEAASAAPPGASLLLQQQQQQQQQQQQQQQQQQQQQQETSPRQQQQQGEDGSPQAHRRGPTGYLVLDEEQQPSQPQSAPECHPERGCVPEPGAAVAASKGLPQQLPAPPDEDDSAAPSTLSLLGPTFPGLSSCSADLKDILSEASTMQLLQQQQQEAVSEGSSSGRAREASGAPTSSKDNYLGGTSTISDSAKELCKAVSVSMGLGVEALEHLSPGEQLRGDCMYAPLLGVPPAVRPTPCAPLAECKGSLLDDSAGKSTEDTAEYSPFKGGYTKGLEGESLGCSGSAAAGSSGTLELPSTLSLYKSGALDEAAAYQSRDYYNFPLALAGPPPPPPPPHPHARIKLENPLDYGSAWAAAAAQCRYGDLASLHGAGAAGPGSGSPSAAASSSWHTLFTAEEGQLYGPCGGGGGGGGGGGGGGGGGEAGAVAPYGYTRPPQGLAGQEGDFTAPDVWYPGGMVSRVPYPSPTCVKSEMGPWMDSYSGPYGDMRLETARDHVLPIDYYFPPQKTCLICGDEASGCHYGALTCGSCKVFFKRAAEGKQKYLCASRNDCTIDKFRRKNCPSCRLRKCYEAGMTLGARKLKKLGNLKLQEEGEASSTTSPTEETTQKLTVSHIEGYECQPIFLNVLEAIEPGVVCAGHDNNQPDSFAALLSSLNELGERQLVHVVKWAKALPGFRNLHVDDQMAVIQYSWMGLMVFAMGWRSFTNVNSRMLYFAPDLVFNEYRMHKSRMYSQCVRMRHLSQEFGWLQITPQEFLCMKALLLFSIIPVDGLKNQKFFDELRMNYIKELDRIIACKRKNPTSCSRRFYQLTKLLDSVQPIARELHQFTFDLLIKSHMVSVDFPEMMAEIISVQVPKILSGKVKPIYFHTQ
Chain of Estrogen receptor beta (Homo sapiens) (Q92731 whole entry, looked up, the tested form may be a part): as the sequence (Q92731 whole entry, looked up, the tested form may be a part) above
Chain of Glucocorticoid receptor (Homo sapiens) (P04150 whole entry, looked up): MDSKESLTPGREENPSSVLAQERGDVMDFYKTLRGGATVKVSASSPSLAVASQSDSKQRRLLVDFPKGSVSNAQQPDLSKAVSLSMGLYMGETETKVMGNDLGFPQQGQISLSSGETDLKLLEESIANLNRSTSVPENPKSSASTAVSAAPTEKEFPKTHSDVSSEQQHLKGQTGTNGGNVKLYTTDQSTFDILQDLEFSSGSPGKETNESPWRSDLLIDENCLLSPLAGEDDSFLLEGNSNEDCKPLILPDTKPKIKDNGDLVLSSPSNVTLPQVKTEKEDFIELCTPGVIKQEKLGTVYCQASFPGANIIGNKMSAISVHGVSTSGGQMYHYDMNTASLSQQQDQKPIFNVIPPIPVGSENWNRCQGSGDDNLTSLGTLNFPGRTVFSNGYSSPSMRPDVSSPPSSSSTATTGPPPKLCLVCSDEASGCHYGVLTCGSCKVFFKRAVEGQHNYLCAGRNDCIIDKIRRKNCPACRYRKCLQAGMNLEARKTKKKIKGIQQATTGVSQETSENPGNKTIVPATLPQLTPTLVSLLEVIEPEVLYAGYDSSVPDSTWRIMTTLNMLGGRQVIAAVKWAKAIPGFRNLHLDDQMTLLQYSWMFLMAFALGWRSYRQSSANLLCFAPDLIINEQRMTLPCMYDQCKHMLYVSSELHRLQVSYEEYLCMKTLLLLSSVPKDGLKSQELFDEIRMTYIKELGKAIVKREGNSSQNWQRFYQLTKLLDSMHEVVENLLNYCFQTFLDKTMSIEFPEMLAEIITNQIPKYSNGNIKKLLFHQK
Chain of Androgen Receptor/SRC-1 Co-activator, AR (gene 367) (P10275 whole entry, looked up, the tested form may be a part): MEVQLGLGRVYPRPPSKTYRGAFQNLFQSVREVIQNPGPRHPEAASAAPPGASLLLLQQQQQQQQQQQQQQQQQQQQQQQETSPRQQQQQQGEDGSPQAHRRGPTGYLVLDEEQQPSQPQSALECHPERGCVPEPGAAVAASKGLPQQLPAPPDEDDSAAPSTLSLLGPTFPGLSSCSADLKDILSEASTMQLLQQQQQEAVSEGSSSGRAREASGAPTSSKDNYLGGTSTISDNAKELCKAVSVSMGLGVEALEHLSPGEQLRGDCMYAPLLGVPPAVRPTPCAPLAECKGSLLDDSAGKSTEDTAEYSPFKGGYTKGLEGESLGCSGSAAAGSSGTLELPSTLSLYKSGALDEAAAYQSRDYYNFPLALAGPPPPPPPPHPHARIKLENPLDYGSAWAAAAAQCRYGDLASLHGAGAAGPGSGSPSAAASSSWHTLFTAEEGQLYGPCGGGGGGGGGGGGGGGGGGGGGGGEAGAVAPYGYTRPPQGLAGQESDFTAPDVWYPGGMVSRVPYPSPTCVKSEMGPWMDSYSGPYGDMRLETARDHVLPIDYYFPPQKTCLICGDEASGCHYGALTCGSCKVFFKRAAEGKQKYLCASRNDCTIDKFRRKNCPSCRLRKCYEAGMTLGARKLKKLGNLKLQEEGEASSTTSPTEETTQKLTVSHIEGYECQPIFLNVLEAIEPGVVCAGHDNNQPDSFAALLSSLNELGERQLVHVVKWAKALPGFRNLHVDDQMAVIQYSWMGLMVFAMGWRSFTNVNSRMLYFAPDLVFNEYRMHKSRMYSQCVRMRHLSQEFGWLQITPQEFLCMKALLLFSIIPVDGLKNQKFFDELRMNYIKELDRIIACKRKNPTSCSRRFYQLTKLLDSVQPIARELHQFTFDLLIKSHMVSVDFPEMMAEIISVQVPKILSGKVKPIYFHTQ

In the case of `N#CCCO`, the call in assay [1] was inactive.

Turning to `CNC`, the compound was classed as inactive in assay [2] and in [3].

With `CCOC(=O)Nc1cccc(OC(=O)Nc2ccccc2)c1`, the compound was classed as inactive in [1], in assay [2], in assay [3], in assay [4] and in assay [5].

Broadly, the AC50 is the concentration giving half of the maximal activity seen. As for `Oc1ccc(-c2ccccc2)cc1`, the results for the AC50 (in [1]; in assay [5]; with PGR (gene 5241)) were 4.83 µM (active), 12.7 µM (active) and 43.2 µM (active), respectively. In addition, the outcome in assay [1] and in [6] was inactive.

Regarding `COc1cc(OC)nc(NC(=O)NS(=O)(=O)c2ncccc2C(=O)N(C)C)n1`, the compound was classed as inactive in assay [1], in [2], in [3], in assay [7], in assay [4] and in [5].

With `NNC(=S)NN`, the outcome in assay [8], in assay [2], in assay [3], in assay [4] and in assay [5] was inactive. In addition, the AC50 in [9] was 25.4 µM (active).

For the compound `Cc1ccc(N)cc1Cl`, the outcome in assay [1], in assay [2], in [3], in assay [7] and in assay [5] was inactive. For the same compound, the concentration at half-maximal activity (AC50) in [4] is 15.3 µM (active).

Take `CCNc1nc(NC(C)(C)C)nc(SC)n1`: in [1], the outcome was inactive.

Consider `Nc1ccc(-c2ccc(N)c(Cl)c2)cc1Cl`, for which, in assay [8], the result was inactive. The AC50 with PGR (gene 5241) was 41.1 µM (active).

Consider `C[C@@H]1C[C@@H]([C@H](O)CC2CC(=O)NC(=O)C2)C(=O)[C@@H](C)C1`, for which the result in assay [1] and in [5] was inactive.

Regarding `Fc1ccc(C2(Cn3cncn3)OC2c2ccccc2Cl)cc1` (configuration not stated), in assay [1], the call was inactive. Further, the AC50 is 39.5 µM (active) in assay [2]; 23.7 µM (active) in assay [3]; 12.7 µM (active) in assay [7]; 27.3 µM (active) in [4]; 14.9 µM (active) in [5].

For `ClC(Cl)=C(Cl)C(Cl)=C(Cl)Cl`, the call in assay [2] and in assay [3] was inactive.

Turning to `CC12CC1(C)C(=O)N(c1cc(Cl)cc(Cl)c1)C2=O` (configuration not stated), the compound was classed as inactive in assay [1], in assay [10], in [11] and in [5].

As for `CC(C)C1CCC(Cc2ccc(Cl)cc2)C1(O)Cn1cncn1` (configuration not stated), the figures for the concentration at half-maximal activity (AC50) in assay [1], in assay [4] and in [12] were 10.3 µM (active), 11.7 µM (active) and 5.7 µM (active), respectively. The compound was classed as inactive in assay [2], in assay [3] and in [5].

With `Cl/C=C\C[N+]12CN3CN(CN(C3)C1)C2`, the concentration at half-maximal activity (AC50) in assay [1] is 1.43 µM (active); in assay [10], 76.6 µM (active); in assay [11], 91.5 µM (active); in assay [4], 11.6 µM (active). In addition, the call in assay [2], in [3] and in assay [5] was inactive.

For `CCC(C)(C)c1ccc(O)c(C(C)(C)CC)c1`, the compound was called inactive in [13], in assay [2], in assay [3], in assay [4] and in [5].

In the case of `O=C/C=C/c1ccccc1`, the result in assay [2] and in [3] was inactive.

Take `COc1cc(-c2ccc(N)c(OC)c2)ccc1N`: the half-maximal activity concentration (AC50) in [1] was 18.5 µM (active) and 25 µM (active); in [6] it was 14.1 µM (active). The outcome in assay [14], in assay [6] and in assay [15] was inactive.

With `CNC(=O)O/N=C/C(C)(C)S(C)=O` (configuration not stated), the compound was classed as inactive in assay [1], in assay [2], in assay [3], in assay [7], in assay [4] and in assay [5].

On to `Cl/C=C/Cl`, for which the call in [2] and in assay [3] was inactive.

Turning to `CCCCCCCCCl`, the result in assay [1] was inactive.

For `Cc1ccccc1C(=O)Nc1cccc(OC(C)C)c1`, the call in [1], in [2], in [3], in [7], in assay [10] and in assay [11] was inactive. In assay [4], the result was inactive.

As for `O=C1C(Cl)=C(Cl)C(=O)c2ccccc21`, the AC50 in assay [2] and in assay [3] was 11.9 µM (active) in each case.

`O=C1C2(Cl)C3(Cl)C4(Cl)C(Cl)(Cl)C5(Cl)C3(Cl)C1(Cl)C5(Cl)C24Cl` (configuration not stated): the outcome in [1], in assay [13], in [6] and in [9] was inactive. Besides, the AC50 was 19.2 µM (active) and 46.6 µM (active) and 26 µM (active) in [10]; 28.5 µM (active) and 76.6 µM (active) and 31.5 µM (active) in assay [11]; 841 nM (active) and 992 nM (active) and 186 nM (active) in assay [12].

As to `CC(=O)c1cc(C(C)(C)C)cc2c1CCC2(C)C`, the outcome in assay [2] and in assay [3] was inactive.

As to `CCCCOCCOC(C)=O`, the result in assay [2] and in [3] was inactive.

As to `CC1(C)CCC(Cc2ccc(Cl)cc2)C1(O)Cn1cncn1` (configuration not stated), the concentration at half-maximal activity (AC50) in [1] is 6.82 µM (active). For the same compound, the call in assay [2] and in [3] was inactive.

As for `COc1ccc(C=O)cc1`, the result in assay [2] and in [3] was inactive.

With `CCC[CH2][Sn]([Cl])([Cl])[Cl]`, the half-maximal activity concentration (AC50) in assay [1] was 25 µM (active). Besides, the outcome in assay [2] and in assay [3] was inactive.

As for `CCN(CC)C(=O)Cl`, the AC50 in assay [1] was 2.82 µM (active).

With `O=C1CCCN1`, the compound was called inactive in assay [2] and in [3].

Consider `CC(C)(C)c1cc(O)ccc1O`, for which the outcome in assay [2] and in assay [3] was inactive.

For the compound `O=C(Nc1ccc2[nH]ccc2c1)c1cc2cc(F)ccc2n1Cc1cccc(F)c1`, the call in assay [2] and in assay [3] was inactive.

`O=C(NCO)NCO`: the compound was classed as inactive in [2] and in [3].

Turning to `CC(C)(C)CC(C)(C)c1ccc(O)cc1`, the result in assay [14] was inactive.

For the compound `ClC1(Cl)C2(Cl)C3(Cl)C4(Cl)C(Cl)(Cl)C5(Cl)C3(Cl)C1(Cl)C5(Cl)C24Cl` (configuration not stated), the outcome in assay [15] was inactive.

`Oc1cccc2cccnc12`: the AC50 in assay [9] was 5.52 µM (active).
